The values that follow come from PubChem BioAssay (NCI).

The panel holds about 83,000 compounds, 20% with a hit somewhere; the sample as a whole holds those more often.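 Interpretation: 100, growth as untreated; towards 0, rising growth inhibition; 0, no net growth; 0 to -100, cell death. Compounds scoring below 10 were considered active.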 Values without a mark were called inactive. Active and inactive are the calls of the source.

The subject of the assay is MDA-MB-468 breast. Nature of the assay: NCI-60 one-dose screen, 48 h (100 = growth as untreated, 0 = no growth, -100 = all killed). Conditions: 10 µM unless noted.
Consider `c1ccc(CCn2nnc3c(Nc4ccc(N5CCOCC5)cc4)ncnc32)cc1`, for which the growth was 76%.

With `CC[C@@](C)(NC(=O)C(C)(C)NC(=O)[C@@H](NC(=O)[C@@H]1CCCN1C(=O)C(C)(C)NC(=O)[C@H](CC(C)C)NC(=O)CNC(=O)C(C)(C)NC(=O)[C@@H](NC(=O)C(C)(C)NC(=O)[C@H](CCC(N)=O)NC(=O)[C@H](C)NC(=O)C(C)(C)NC(=O)[C@H](C)NC(=O)C(C)(C)NC(=O)[C@@H]1CCCN1C(=O)C(C)(C)NC(C)=O)C(C)C)C(C)C)C(=O)N[C@@H](CCC(N)=O)C(=O)N[C@@H](CCC(N)=O)C(=O)N[C@H](CO)Cc1ccccc1`, the growth was -3.95% [4.25 µM] (active).

For `CCOC(=O)Nc1ccc2c(c1)C(=O)N(CC)c1ccccc1O2`, the growth was -3.61% (active).

Take `COc1cc(CSc2nc3ccc(Cl)cc3c(=O)n2Cc2ccccc2)cc(OC)c1OC`: the growth is -13.1% (active).

Consider `COc1ccc(OC)c(-c2c(C#N)c(-c3ccc(Cl)cc3)nc3c2c(-c2ccccc2)nn3-c2ccccc2)c1`, for which the growth is 103%.

With `C[C@@H]1CC[C@@H]2[C@@H]1[C@H](OC(=O)/C=C/c1ccccc1)[C@]1(c3ccccc3)C[C@@H](NC(=O)CO)[C@@]2(C)O1`, the growth was 98.3%.

For the molecule `COc1ccc2c(c1)c(-c1nn3cc(-c4ccncc4)nc3s1)cn2C`, the growth was 79.3%.

Turning to `COCCOc1ccc2ncc(C#Cc3cncc(C(=O)Nc4ccc(CN5CCN(C)CC5)c(C(F)(F)F)c4)c3)n2n1`, the growth is 7.9% (active).

Regarding `Cn1cc(-c2nonc2-c2c[nH]c3ccc(F)cc23)c2cc(Br)ccc21`, the growth was 58.7%.
